Bioassay records as filed in PubChem.
GCN5L2 inh – blocks human GCN5L2 histone acetyltransferase; Q92830; GCN5L2 HAT assay, ThioGlo1 CoA-SH fluorescence; Potency, µM (top dose mostly 58.9 µM), hits mostly inhibitors; actives 0.21% (n = 390,000)
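Fluorescence readout, Ex340nm/Em540nm: ThioGlo1 (50uM final) reacts with free CoA thiol released as 20nM GCN5L2 acetylates H3(1-25) peptide (75uM) using acetyl-CoA (70uM). Compound and enzyme sat 15 min beforehand; 20 min room-temperature reaction.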
PLK1 PBD inh – blocks phosphopeptide binding to human PLK1 polo-box domain. Plk1 PBD binding of FITC phosphopeptide, fluorescence polarization. Potency, µM, most hits filed as inhibitors. actives 2.8% (n = 360,000). AID 720504; also: series mostly up to about 57 µM; nearly all actives have a fitted effect of over 65% in size
TDP1 block – blocks human tyrosyl-DNA phosphodiesterase 1. actives 0.28% (n = 350,000). Potency, µM (doses to about 130 µM), usual class: inhibitors. recombinant TDP1, AlphaScreen DNA substrate cleavage; also: nearly all actives have a fitted effect of over 40% in size
Target sequence (Q9NUW8 whole entry, looked up): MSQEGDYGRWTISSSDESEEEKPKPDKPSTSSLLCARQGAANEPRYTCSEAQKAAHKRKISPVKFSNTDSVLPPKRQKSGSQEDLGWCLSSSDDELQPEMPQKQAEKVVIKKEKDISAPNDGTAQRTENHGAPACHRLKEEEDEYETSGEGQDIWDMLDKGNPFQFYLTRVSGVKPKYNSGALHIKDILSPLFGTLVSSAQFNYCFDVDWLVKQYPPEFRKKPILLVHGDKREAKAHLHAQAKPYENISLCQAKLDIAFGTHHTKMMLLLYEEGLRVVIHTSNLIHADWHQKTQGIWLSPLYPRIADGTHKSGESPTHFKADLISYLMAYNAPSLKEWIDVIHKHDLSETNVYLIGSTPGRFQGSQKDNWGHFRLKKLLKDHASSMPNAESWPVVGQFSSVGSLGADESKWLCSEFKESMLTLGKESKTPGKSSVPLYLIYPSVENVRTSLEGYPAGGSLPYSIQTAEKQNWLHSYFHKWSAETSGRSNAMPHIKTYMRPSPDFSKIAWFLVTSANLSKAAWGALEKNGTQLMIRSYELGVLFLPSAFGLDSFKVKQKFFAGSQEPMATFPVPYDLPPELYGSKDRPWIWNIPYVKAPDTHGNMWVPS
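Tdp1 1 nM final; 15 min RT w/ cpd; substrate 15 nM, 5 min; beads 10 ug/ml, 10 min; AlphaScreen read. Neg ctrl: no enzyme.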
DT40 TDP1 CPT – growth inhibition of DT40 Tdp1-/-;hTDP1 cells with camptothecin (screen for TDP1 inhibitors); chicken DT40 Tdp1-/-;hTDP1 cells + 20 nM CPT, ATP luminescence, 48 h; actives 12% (n = 420,000); Potency, µM (doses to about 46.2 µM), most hits filed as inhibitors; also: nearly all actives have a fitted effect of over 55% in size
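Chicken DT40 Tdp1-/- cells stably complemented with human TDP1 were seeded at 400 cells/well in medium containing 20 nM camptothecin, exposed to pin-transferred compounds, and grown at 37 °C for at least 48 hr. Viability was read as ATP luminescence.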
VDR inhibitor – vitamin D3 receptor (human) inhibition | P11473 | VDR-SRC2-3 peptide fluorescence polarization, 2 h | Potency, µM, usual class: inhibitors | actives 0.93% (n = 400,000)
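The screen uses fluorescence polarization to detect compounds that interfere with recruitment of the SRC2-3 coactivator peptide to VDR; plates are read after 2 h at room temperature.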
TDP1 cell noCPT – qHTS for Inhibitors of human tyrosyl-DNA phosphodiesterase 1 (TDP1): qHTS in cells in absence of CPT | actives 15% (n = 420,000) | Potency, µM (highest dose often 46.2 µM), actives largely listed as inhibitors | DT40 Tdp1-/- hTDP1 cells, no CPT, ATP luminescence, 48 h; also: nearly all actives have a fitted effect of over 55% in size
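Camptothecin absent (DMSO only). Human TDP1-complemented DT40 knockout cells, 400 cells/well, 37 °C for minimum 48 hr; ATP measured via CellTiter-Glo, 30 min dark incubation, luminescence.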
A number is an active result; . = inactive; ? = inconclusive; / = not tested or not shown; [ ] = another dose, or the depositor's remark. Sampled rows, rich in hits. Any-hit rate of the full collection: about 18%. Calls follow the shape of the dose curve; as a rule, active = well fitted curve in the direction sought with a large enough effect; inconclusive = small, poorly fitted or top-dose-only effect, or another doubt; inactive = no such curve, though single readings can be large; an effect the other way counts as inactive or inconclusive.

SMILES | GCN5L2 inh | PLK1 PBD inh | TDP1 block | DT40 TDP1 CPT | VDR inhibitor | TDP1 cell noCPT
CN(Cc1ccccc1)C(=O)c1[nH]cnc1C(=O)Nc1ccc(Cl)cc1 | . | . | . | ? | . | 23.1µM
CCOC(=O)c1c(S(=O)(=O)Nc2ccc(C)cn2)c(C)n(C)c1C | . | 21µM | . | ? | ? | ?
CCOc1ccc(C(=O)CCC(=O)O)cc1 | . | . | . | . | . | .
CCCN1C(=O)/C(=N\OCC(=O)NCC(F)(F)F)c2ccccc21 | . | . | . | . | . | .
CCc1cccc(NC(=O)C2CCN(C(=O)c3cnn(-c4ccccc4)c3-n3cccc3)CC2)c1 | . | / | . | 20.6µM | . | 14.6µM
Cc1ccc(C(=O)O)cc1NC(=O)c1ccc2c(c1)C(=O)N(c1ccc([N+](=O)[O-])cc1)C2=O | . | . | / | . | . | .
CC(=O)Nc1ccc(-c2ccnc3c2CC(C)(C(=O)NCc2ccco2)O3)cc1 (centres undefined) | / | . | / | 1.5µM | / | 1.2µM
Cc1cc(Br)ccc1NC(=O)CN(C)Cc1cccs1 | . | . | .[0.0935 µM] | . | . | ?
COc1cccc(CN(C)C(=O)c2cc(S(=O)(=O)N3CCN(c4ccccc4)CC3)ccc2Cl)c1 | . | . | . | 23µM | . | 16µM
CCOC1=C2CN(S(=O)(=O)c3ccc(C)cc3)[C@H](c3ccccc3)C[C@@H]2N(S(=O)(=O)c2ccc(C)cc2)[C@H](c2cccc(C)c2)C1 | / | . | / | . | / | .
CCCCN1CC(COCc2ccccc2)Oc2cccc(F)c2S1(=O)=O (centres undefined) | / | . | / | ? | . | ?
COc1ccc(CCN(C)c2ncnc3sccc23)cc1OC | . | . | . | ? | . | .
Cc1ccccc1OC(=O)n1c(=S)oc2cc(Cl)ccc21 | . | 13µM | . | ? | . | ?
Cc1nc(-c2ccc(F)cc2)sc1CCNC(=O)c1ccc(C(C)(C)C)cc1 | . | / | . | 14.6µM | . | 16.4µM
COc1ccc(-c2cc(=O)c3c(OC)c(OC)c(OC)c(OC)c3o2)cc1 | . | . | . | 23.1µM | . | 16.4µM
Cc1ccc(C)c(NC(=O)c2cc(S(=O)(=O)N3CCOCC3)cn2C)c1 | . | . | / | 14.6µM | . | .
COC(=O)/C=C/C(=O)Nc1cccnc1 | . | . | . | 16µM | . | ?
O=C(O)CCN1C(=O)/C(=C/c2ccc(-c3nc4ccccc4s3)o2)SC1=S | ? | 9.5µM | . | . | ? | ?
CCOc1ccc(NC(=O)CSc2cn(CCNC(=O)c3ccccc3F)c3ccccc23)cc1 | . | / | . | ? | . | ?
Cc1nn(CC(=O)NCCc2ccc(Cl)cc2)c(=O)c2cccn12 | . | 27µM | . | ? | ? | ?
COCCSc1nnc(NC(=O)C2CCCO2)s1 (centres undefined) | . | . | . | . | . | .
Nc1ccc2cc3[nH]c4cc(N)ccc4c3nc2c1 | / | 2.4µM | / | 2.9µM | . | 2.3µM
COc1ccc2oc3cc(C)[n+]([O-])c(-c4ccc(C)cc4)c3c2c1 | . | . | . | ? | . | 0.206µM
CCNC(=O)C1(C)CCCN(Cc2cccc(Oc3ccccc3)c2)C1 (centres undefined) | / | . | / | 18µM | / | 21µM
Cc1csc(C(C)N(C)C(=O)c2cnn(-c3nccc(-c4cc(C)sc4C)n3)c2C)n1 (centres undefined) | / | / | / | .[9.04 µM] | / | ?
SMILES | GCN5L2 inh | PLK1 PBD inh | TDP1 block | DT40 TDP1 CPT | VDR inhibitor | TDP1 cell noCPT
NS(=O)(=O)c1ccc(CCNc2ccn3nc(-c4ccc(OCCN5CCOCC5)cc4)cc3n2)cc1 | / | . | / | 18.4µM | / | 14.6µM
O=C(NN=C(c1ccccc1)c1ccccn1)c1ccccc1 | . | . | . | 1µM | . | 0.92µM
COc1ccc(S(=O)(=O)N2CCCCCC2)cc1C(=O)N(C)CCOc1ccc(Cl)cc1 | . | . | . | 21µM | . | 21µM
CCN1CCN(Cc2ccc(NC(=O)c3cc(NC(=O)c4cnn(-c5ccccc5)c4N)cc(OC)c3)cc2C(F)(F)F)CC1 | . | . | . | 20.6µM | . | 20.6µM
CC1CCc2c(sc3ncnc(NS(=O)(=O)c4cccs4)c23)C1 (centres undefined) | . | . | . | . | . | .
COc1cccc(-c2cn3c(n2)sc2cc(C(=O)NCCC4=CCCCC4)ccc23)c1 | . | / | . | 13µM | . | 6.51µM
O=C1ON=C(c2ccccc2)/C1=C\c1ccco1 | ? | 9.5µM | . | . | ? | .
CC(=O)Nc1ccc(Nc2nc(C)nc3c2nnn3Cc2ccccc2Cl)cc1 | . | . | / | . | . | 16µM
COCCNC(=S)N1CCC(C(=O)c2ccc(F)cc2)CC1 | / | . | / | . | . | ?
O=C(NCCNC(=O)c1ccccn1)c1ccc(F)cc1 | . | . | .[0.0935 µM] | . | . | .
CCCn1cc2c(c1-c1ccc(C)cc1)c(=O)n(C)c(=O)n2C | . | . | . | ? | . | 21µM
CCCCOc1ccc(C(=O)NNC(=O)C2C3C=CC(C3)C2C(=O)O)cc1 (centres undefined) | . | . | . | . | . | .
COc1ccc(/C(C)=N/Nc2ncc(Cl)cc2Cl)c(O)c1 | . | . | . | ? | . | 0.0082µM
C/C(=N/Nc1ccnc2cc(Cl)ccc12)c1ccc(N)cc1 | . | . | / | 23.1µM | . | 18.4µM
C/C(=N\N=C(/N)c1nonc1N)c1ccc2c(c1)OCO2 | . | . | / | . | . | .
CCC(C)(C(=O)Nc1ccc(OC)cc1)N(C)C(=O)Cn1nnnc1N (centres undefined) | . | . | ? | . | . | .
CC(=O)c1ccc(NC(=O)c2ccc3nc(-c4ccco4)c(-c4ccco4)nc3c2)cc1 | ? | 23.8µM | 11.2µM | ? | ? | ?
CCNC(=O)C1(C)CCN1CCC(=O)c1ccc(C)cc1 (centres undefined) | / | . | / | 21µM | / | 16µM
Cn1nnc2c(NCc3ccco3)ncnc21 | / | / | / | . | / | .
Cc1ccc(-n2nc(C(=O)N(C)c3ccccc3Cl)c3c4ccccc4n(C)c3c2=O)cc1 | . | / | . | 18µM | . | 13µM
COc1ccc(NC(=O)c2ccccc2C)c(OC)c1 | . | . | . | . | . | .
O=C1c2ccc([N+](=O)[O-])cc2NC(c2ccco2)N1/N=C/c1ccco1 (centres undefined) | . | . | . | . | . | 18.4µM
CCC(=O)N1CCC1(C)C(=O)Nc1ccc(C)c(C)c1 (centres undefined) | / | . | / | . | / | .
CC1CCc2c(sc3ncnc(SCC(=O)N(C)C4CCS(=O)(=O)C4)c23)C1 (centres undefined) | . | 26.7µM | . | ? | . | 18.4µM
CN1CCN(C2=Nc3ccccc3Cc3ccccc32)CC1 | / | / | / | . | / | ?
